Our source for the Potency values is PubChem BioAssay (NCATS).

Molecules are shown by their SMILES. Inconclusive results are not listed. Calls of active or inactive are those of the source. Calls follow the shape of the dose curve; as a rule, active = well fitted inhibition curve with a large enough effect; inconclusive = small, poorly fitted or top-dose-only effect; inactive = flat fitted curve, though single readings scatter.

Assay in all cases: qHTS profiling for inhibitors of Plasmodium falciparum proliferation (AID 504749); also: nearly all actives have a fitted effect of over 60% in size
Holding throughout (conditions): P. falciparum in erythrocytes, SYBR Green DNA, 72 h; series mostly up to 28.7 µM
(In qHTS, concentration-response curves come from the screen itself.)

The test system of assay [1] is AA1029. In short, it runs like this: (§1)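 P. falciparum-infected erythrocytes (0.3% parasitemia, 2.5% hematocrit) incubated with compound 72 h at 37 C, 5% CO2. Parasite DNA detected by SYBR Green after lysis, overnight at room temperature; normalised to 0.29 uM artemisinin and DMSO.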
Assay [2] relates to ATS95. The method in brief:
as §1

Assay [3] deals with C2A. In short, it runs like this:
as §1

Assay [4] concerns CP211. In short, it runs like this:
as §1

Assay [5] deals with CP215. In short, it runs like this:
as §1

Assay [6] relates to CP217. The method in brief: as §1
The test system of assay [7] is CP250. In short, it runs like this:
as §1

For assay [8], the system named is CP252. In short, it runs like this:
as §1

Assay [9] relates to CP256. In short, it runs like this: as §1
For assay [10], the system named is CP260. In short, it runs like this:
as §1

Assay [11] relates to CP262. The method in brief:
as §1

The subject of assay [12] is CP265. In short, it runs like this: as §1
Assay [13] has as its system CP291. The method in brief: as §1
Assay [14] relates to CP315. The method in brief: as §1
Assay [15] concerns Dd2. In short, it runs like this: as §1
The test system of assay [16] is FAB9. The method in brief:
as §1

The subject of assay [17] is ICS. The method in brief:
as §1

The test system of assay [18] is N140. In short, it runs like this:
as §1

The test system of assay [19] is SC27B. In short, it runs like this: as §1
Assay [20] has as its system TAB165. The method in brief:
as §1
Potency is read from the fitted curve at half-maximal effect.

`O=C(O)CC(O)CC(O)/C=C/c1c(C2CC2)nc2ccccc2c1-c1ccc(F)cc1` (stereo not given): the Potency entry in assay [1], in assay [2], in assay [3], in assay [4], in assay [5] and in assay [6] was “inactive” throughout. For the same molecule, the Potency entry in [7], in assay [8], in assay [9], in assay [10], in [11] and in assay [12] was “inactive” in each case. Besides, the Potency entry in [13], in assay [14], in [15], in assay [16], in [17] and in assay [18] was “inactive” each time. Also, the Potency result in assay [19] and in assay [20] was “inactive” in each case.

Consider `C=C[C@H]1CN2CCC1C[C@H]2[C@H](O)c1ccnc2ccc(OC)cc12` (stereo not given in full), for which the Potency was 891 nM (active) in assay [1]; 794 nM (active) in [2]; 1120 nM (active) in assay [3]; 1350 nM (active) in assay [4]; 1200 nM (active) in [5]; 2820 nM (active) in [6]. The Potency is 1000 nM (active) in assay [7]; 891 nM (active) in [8]; 794 nM (active) in assay [9]; 708 nM (active) in assay [10]; 757 nM (active) in assay [11]; 562 nM (active) in assay [12]. The Potency was 1200 nM (active) in assay [13]; 1690 nM (active) in [14]; 891 nM (active) in [15]; 794 nM (active) in assay [16]; 282 nM (active) in assay [17]; 631 nM (active) in assay [18]. Besides, the figures for the Potency in [19] and in [20] were 1000 nM (active) and 1120 nM (active), respectively.

Turning to `Nc1nc(F)nc2c1ncn2[C@@H]1O[C@H](CO)[C@@H](O)[C@H]1O`, the Potency result in [1], in [2], in [3], in assay [4], in [5] and in assay [6] was “inactive” throughout. In addition, the Potency result in assay [7], in assay [8], in [9], in assay [10], in [11] and in [12] was “inactive” throughout. The Potency result in assay [13], in assay [14], in assay [15], in [16], in [17] and in [18] was “inactive” throughout. In addition, the Potency entry in assay [19] and in [20] was “inactive” in each case.

On to `OCCOC[C@H]1O[C@H](OCCO)[C@H](OCCO)[C@@H](OCCO)[C@@H]1OCCO` (tested in a mixture with another compound), for which the Potency result in [1], in [2], in assay [3], in assay [4], in [5] and in [6] was “inactive” in each case. Moreover, the Potency entry in assay [7], in [8], in assay [9], in assay [10], in assay [11] and in [12] was “inactive” in each case. Further, the Potency entry in assay [13], in [14], in assay [15], in [16], in assay [17] and in assay [18] was “inactive” throughout. The Potency result in assay [19] and in [20] was “inactive” each time.

Turning to `CC1(C(=O)O)CCC2(C)CCC3(C)C(=CC(=O)C4C5(C)CCC(O)C(C)(C)C5CCC43C)C2C1` (stereo not given), the Potency entry in assay [1], in assay [2], in assay [3], in [4], in [5] and in assay [6] was “inactive” throughout. For the same molecule, the Potency entry in assay [7], in assay [8], in assay [9], in assay [10], in assay [11] and in assay [12] was “inactive” throughout. Moreover, the Potency result in [13], in assay [14], in [15], in [16], in assay [17] and in assay [18] was “inactive” throughout. The Potency result in assay [19] and in assay [20] was “inactive” each time.

`C[C@H]1[C@@H](OC(=O)CCC(=O)O)OC2OC3(C)CC[C@H]4[C@H](C)CC[C@@H]1[C@@]24OO3` (stereo not given in full): the Potency was 6.3 nM (active) in [1]; 5 nM (active) in [2]; 3.2 nM (active) in [3]; 4.8 nM (active) in assay [4]; 5.4 nM (active) in assay [5]; 7.1 nM (active) in [6]. Besides, the Potency was 4.5 nM (active) in assay [7]; 5 nM (active) in assay [8]; 7.1 nM (active) in assay [9]; 5 nM (active) in assay [10]; 5.4 nM (active) in assay [11]; 2.5 nM (active) in assay [12]. In addition, the Potency in [13] was 4.3 nM (active); in assay [14], 12 nM (active); in assay [15], 4.5 nM (active); in assay [16], 4.5 nM (active); in assay [17] it was 3.2 nM (active); in assay [18], 3.2 nM (active). The Potency in assay [19] was 5 nM (active); in [20], 1.8 nM (active).

Take `CN1[C@@H]2CC[C@@H]1CC(OC(=O)[C@H](CO)c1ccccc1)C2` (stereo not given in full): the Potency result in assay [1], in [2], in [3], in assay [4], in [5] and in [6] was “inactive” throughout. The Potency entry in [7], in assay [8], in [9], in assay [10], in assay [11] and in assay [12] was “inactive” in each case. The Potency result in assay [13], in [14], in assay [15], in assay [16], in [17] and in [18] was “inactive” in each case. Moreover, the Potency result in assay [19] and in assay [20] was “inactive” throughout.

For the molecule `CC(CCC(=O)O)C1CCC2C3C(=O)C[C@@H]4CC(=O)CC[C@@]4(C)C3CC(=O)[C@]12C` (stereo not given in full), the Potency result in assay [1], in [2], in assay [3], in [4], in assay [5] and in assay [6] was “inactive” in each case. Moreover, the Potency entry in [7], in [8], in assay [9], in assay [10], in assay [11] and in assay [12] was “inactive” each time. For the same molecule, the Potency result in [13], in [14], in [15], in assay [16], in assay [17] and in assay [18] was “inactive” each time. Besides, the Potency result in [19] and in assay [20] was “inactive” throughout.
